Our source for the Potency values is PubChem BioAssay (Tox21).

Experiment [1] in a line: Nuclear factor erythroid 2-related factor 2/antioxidant responsive element (Nrf2/ARE) small molecule agonists: qHTS cell viability counter screen in human keratinocytes (AID 1919968; active means well fitted curve in the direction sought with a large enough effect in the repeat runs; an effect the other way counts as inactive or inconclusive; further: nearly all actives have a fitted effect of over 55% in size). A digest of the protocol:
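Cells of the KeratinoSens line were plated at 1,500 per well and left for 5 h before compound transfer from DMSO stocks. After a 23 h incubation (37 C, 5% CO2), CellTiter-Fluor was added. Signal was taken as fluorescence intensity 1 h later.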

A short description of experiment [2]: Nuclear factor erythroid 2-related factor 2/antioxidant responsive element (Nrf2/ARE) small molecule agonists: luciferase reporter gene qHTS assay in human keratinocytes (AID 1919969; further: nearly all actives have a fitted effect of over 35% in size). (Reporter assays use an easily measured gene product as a stand-in for the process of interest.)
Experiment [3] addresses Gonadotropin-releasing hormone receptor (Homo sapiens) (UniProt P30968). In words: Human gonadotropin-releasing hormone receptor (GnRHR) small molecule agonists, calcium flux assay in GnRHR-HEK293 cells (AID 1920063). Further: nearly all actives have a fitted effect of over 35% in size. Further: potency means the concentration at half of the fitted maximal effect. An outline of the steps:
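Compounds dissolved in DMSO are pin-transferred onto dye-loaded GnRHR-HEK293 cells, which were seeded 18 h before at 37 C/5% CO2. Calcium signal is read as fluorescence intensity at 1 s intervals for 3 min.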
For orientation: A change in cytosolic calcium serves as a functional read-out for many receptors and channels.

Experiment [4] has as its target KiSS-1 receptor (Homo sapiens) (UniProt Q969F8). Briefly: Human kisspeptin (KISS1R) small molecule agonists, calcium flux assay in KISS1R-HEK293 cells (AID 1920064; active means well fitted curve in the direction sought with a large enough effect in the repeat runs; an effect the other way counts as inactive or inconclusive; further: potency means the concentration at half of the fitted maximal effect). A digest of the protocol:
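Cell line: HEK293, stable human KISS1R. Dye loading 1 h at 37 C after 18 h culture. Read: kinetic fluorescence, 480/540 nm, 3 min at 1 s intervals.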

Experiment [5] in a line: p53 small molecule agonists, cell-based qHTS assay with rat liver microsomes (AID 1963578). A digest of the protocol:
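p53RE-bla cells were exposed to compounds together with rat liver microsomes (0.5 mg/mL final) and NADPH (0.5 mg/mL final) for 16 h at 37 C, then read by LiveBLAzer beta-lactamase fluorescence after 2 h at room temperature.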
A general note: Quantitative high-throughput screening tests each substance at several concentrations.

A short description of experiment [6]: p53 small molecule agonists, cell-based qHTS assay with human liver microsomes: qHTS cell viability counter screen (AID 1963579). Further: nearly all actives have a fitted effect of over 45% in size. An outline of the steps: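 p53RE-bla cells (4,000/well) were pre-incubated 5 h at 37 C, then given compounds in DMSO plus human liver microsomes (0.5 mg/mL final) and NADPH (0.5 mg/mL final) for 16 h at 37 C. Viability was read by CellTiter-Glo luminescence.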

Experiment [7] in a line: p53 small molecule agonists, cell-based qHTS assay with rat liver microsomes: qHTS cell viability counter screen (AID 1963580). Further: nearly all actives have a fitted effect of over 45% in size. An outline of the steps:
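Cytotoxicity counter screen: intracellular ATP read by CellTiter-Glo luminescence in the p53 reporter wells. HCT-116 p53RE-bla cells were treated for 16 h at 37 C alongside rat liver microsomes and NADPH, each 0.5 mg/mL final.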

Experiment [8] is described as follows: p53 small molecule agonists, cell-based qHTS assay: qHTS cell viability counter screen (AID 1963581). Further: nearly all actives have a fitted effect of over 45% in size. An outline of the steps:
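ATP content measured by luminescence in HCT-116 p53RE-bla cells treated 16 h at 37 C, same wells as the reporter screen.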

Experiment [9] can be described thus: p53 small molecule agonists, cell-based qHTS assay (AID 1963582; active means well fitted activation curve with a large enough effect in the signal ratio in the repeat runs, not every such curve was filed as active; the % refers to the signal ratio). A digest of the protocol:
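16 h compound exposure (37 C) of p53 response element–bla cells, preceded by 5 h recovery at 37 C/5% CO2; read-out via LiveBLAzer B/G FRET substrate, 2 h RT, fluorescence intensity.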

The target in experiment [10] is 5-hydroxytryptamine receptor 2A (Homo sapiens) (UniProt P28223). Briefly: 5-hydroxytryptamine receptor 2A (HTR2A) small molecule antagonists, cell-based qHTS assay (AID 1963586). Further: nearly all actives have a fitted effect of over 45% in size. A digest of the protocol: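 CHO cells stably expressing human HTR2A were plated for 18 h at 37 C, then loaded with calcium dye for 1 h. Compounds were preincubated 5 min at room temperature before DOI (4 nM solution) was added. Kinetic fluorescence was read for 3 min.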
Chain of 5-hydroxytryptamine receptor 2A (Homo sapiens) (P28223 whole entry, looked up): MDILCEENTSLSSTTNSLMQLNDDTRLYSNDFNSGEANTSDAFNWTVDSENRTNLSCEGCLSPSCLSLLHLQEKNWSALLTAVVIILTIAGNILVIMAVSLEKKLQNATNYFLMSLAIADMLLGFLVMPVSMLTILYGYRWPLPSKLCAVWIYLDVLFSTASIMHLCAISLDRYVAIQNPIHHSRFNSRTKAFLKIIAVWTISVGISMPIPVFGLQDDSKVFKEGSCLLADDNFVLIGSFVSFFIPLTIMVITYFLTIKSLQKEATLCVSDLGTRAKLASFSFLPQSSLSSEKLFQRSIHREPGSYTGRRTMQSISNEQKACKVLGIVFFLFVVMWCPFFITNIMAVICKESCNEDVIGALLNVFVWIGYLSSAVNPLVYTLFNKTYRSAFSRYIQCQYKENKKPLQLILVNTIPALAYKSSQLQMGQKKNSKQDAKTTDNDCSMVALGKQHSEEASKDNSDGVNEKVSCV

Experiment [11] has the same target. In words: 5-hydroxytryptamine receptor 2A (HTR2A) small molecule agonists, cell-based qHTS assay (AID 1963587). Further: nearly all actives have a fitted effect of over 30% in size. Further: potency means the concentration at half of the fitted maximal effect. A digest of the protocol:
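Kinetic calcium-flux fluorescence (2 min, 1 sec intervals) after compound addition in agonist mode. HTR2A-CHO cells were cultured 18 h, then dye-loaded 1 h at 37 C.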

Experiment [12] addresses Muscarinic acetylcholine receptor M1 (Homo sapiens) (UniProt P11229). Briefly: Cholinergic receptor muscarinic 1 (CHRM1) small molecule antagonists, cell-based qHTS assay (AID 1963588). Further: nearly all actives have a fitted effect of over 40% in size. An outline of the steps:
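Compounds were tested at 15 concentrations in three independent runs. Dye-loaded CHRM1-CHO cells were exposed 5 min at room temperature before stimulation by acetylcholine added at 50nM. Intracellular calcium was read kinetically on FDSS for 3 min.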

Experiment [13] shares this target. In words: Cholinergic receptor muscarinic 1 (CHRM1) small molecule agonists, cell-based qHTS assay (AID 1963589). Further: nearly all actives have a fitted effect of over 35% in size. Further: potency means the concentration at half of the fitted maximal effect. A digest of the protocol: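 Homogeneous fluorescence calcium flux, agonist mode. Human M1-expressing CHO cells; compound dosed at 15 concentrations, three independent runs; signal sampled every 1 sec.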
Experiment [14] is described as follows: cAMP Responsive Elements (CRE) small molecule agonists, cell-based qHTS assay (AID 1963590). An outline of the steps:
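HEK 293T cells stably bearing CRE-bla were plated at 2,000 cells per well and rested 18 h. Compounds, positive controls or DMSO were added for 3 h at 37 C. LiveBLAzer B/G substrate was then loaded for 2 h at room temperature.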

Experiment [15] can be described thus: cAMP Responsive Elements (CRE) small molecule antagonists, cell-based qHTS assay (AID 1963591; active means well fitted inhibition curve with a large enough effect in the signal ratio in the repeat runs, not every such curve was filed as active; the % refers to the signal ratio; further: potency means the concentration at half of the fitted maximal effect). A digest of the protocol:
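First, CRE-bla HEK293T cells settled 18 h at 37 C. Next, compound and 0.25 uM final NKH477 were applied for 3 h. Last, LiveBLAzer B/G substrate was loaded for 2 h at room temperature.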

Experiment [16] addresses D(2) dopamine receptor (Homo sapiens) (UniProt P14416). Briefly: Dopamine D2 receptor (DRD2) small molecule antagonists, cell-based qHTS assay (AID 1963595; active means well fitted inhibition curve with a large enough effect in the signal ratio in the repeat runs, with a control signal flat; the % refers to the signal ratio). An outline of the steps: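 Readout: HTRF cAMP, cAMP-d2 competing with cellular cAMP for anti-cAMP cryptate, read after 1 h. Cells: DRD2-HEK293. Conditions: 0.1 mM Ro20-1724, 12 nM quinpirole, 200 nM NKH477, 30 min RT.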

Experiment [17] in a line: G protein-coupled receptor (GPCR) small molecule agonists, calcium flux assay: HEK293 wild type cell line counter screen (AID 1920065). A digest of the protocol:
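Tox21 10K compounds, 15 concentrations each in triplicate, pin-transferred in DMSO onto dye-loaded cells; kinetic read at 480/540 nm for 3 min, 1 s intervals.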

The target in experiment [18] is Beta-2 adrenergic receptor (Homo sapiens) (UniProt P07550). In words: Adrenergic beta2 receptor (ADRB2) small molecule antagonists, cell-based qHTS assay (AID 1963592). Further: series mostly up to about 92 µM; nearly all actives have a fitted effect of over 50% in size. An outline of the steps: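 Assay format: CHO-ADRB2 cells, 18-20hr seeding at 37C/5% CO2, then compound plus 1nM isoproterenol agonist mix for 0.5hr RT. Homogeneous time-resolved fluorescence cAMP detection after 1hr, expressed as 665/615 nm ratio.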
Chain of Beta-2 adrenergic receptor (Homo sapiens) (P07550 whole entry, looked up): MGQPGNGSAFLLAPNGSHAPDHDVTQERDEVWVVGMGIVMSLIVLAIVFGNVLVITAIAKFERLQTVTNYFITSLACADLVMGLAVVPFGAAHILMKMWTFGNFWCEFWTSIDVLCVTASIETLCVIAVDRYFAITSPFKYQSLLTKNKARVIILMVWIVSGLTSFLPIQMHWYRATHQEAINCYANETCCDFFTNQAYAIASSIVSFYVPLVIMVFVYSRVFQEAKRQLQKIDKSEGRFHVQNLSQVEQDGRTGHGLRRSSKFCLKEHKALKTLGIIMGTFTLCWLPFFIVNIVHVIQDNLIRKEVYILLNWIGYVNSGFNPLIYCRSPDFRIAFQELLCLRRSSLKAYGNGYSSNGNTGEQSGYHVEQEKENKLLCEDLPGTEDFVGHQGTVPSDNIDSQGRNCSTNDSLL

Experiment [19] has as its target D(2) dopamine receptor (Homo sapiens) (UniProt P14416). Briefly: Dopamine D2 receptor (DRD2) small molecule agonists, cell-based qHTS assay (AID 1963594). Further: nearly all actives have a fitted effect of over 35% in size. An outline of the steps: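 cAMP accumulation in DRD2-HEK293 cells measured by HTRF after 1 h detection; compounds added 10 min before NKH477 (200nM […]) forskolin-analogue stimulation, 30 min at room temperature, with Ro20-1724 present at 0.1 mM final.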

Experiment [20] has as its target Beta-2 adrenergic receptor (Homo sapiens) (UniProt P07550). In words: Adrenergic beta2 receptor (ADRB2) small molecule agonists, cell-based qHTS assay (AID 1963593).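 Further: CHO cells stably overexpressing human ADRB2.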 An outline of the steps: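 CHO cells stably over-expressing ADRB2 were plated overnight at 37C, then dosed with compounds plus a stimulation mix containing 100uM IBMX and 25uM Ro-20-1724 for 0.5hr at room temperature. cAMP was measured by HTRF competition, 1hr.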

Unmarked numbers belong to inactive results. Records with an inconclusive call do not appear. The source made the active and inactive calls. Unless noted, the call rests on the fitted dose curve.

Chain of KiSS-1 receptor (Homo sapiens) (Q969F8 whole entry, looked up): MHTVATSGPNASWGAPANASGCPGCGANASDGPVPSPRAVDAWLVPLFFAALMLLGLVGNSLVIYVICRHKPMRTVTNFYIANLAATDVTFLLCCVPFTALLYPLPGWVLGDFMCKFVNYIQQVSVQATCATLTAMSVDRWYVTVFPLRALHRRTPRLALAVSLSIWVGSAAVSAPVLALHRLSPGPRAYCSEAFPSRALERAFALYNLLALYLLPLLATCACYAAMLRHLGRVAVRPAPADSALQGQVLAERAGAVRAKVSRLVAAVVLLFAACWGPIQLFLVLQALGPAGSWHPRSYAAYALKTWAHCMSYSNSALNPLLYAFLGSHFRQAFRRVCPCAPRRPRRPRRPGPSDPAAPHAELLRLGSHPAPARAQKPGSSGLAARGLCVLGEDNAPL
Chain of Muscarinic acetylcholine receptor M1 (Homo sapiens) (P11229 whole entry, looked up): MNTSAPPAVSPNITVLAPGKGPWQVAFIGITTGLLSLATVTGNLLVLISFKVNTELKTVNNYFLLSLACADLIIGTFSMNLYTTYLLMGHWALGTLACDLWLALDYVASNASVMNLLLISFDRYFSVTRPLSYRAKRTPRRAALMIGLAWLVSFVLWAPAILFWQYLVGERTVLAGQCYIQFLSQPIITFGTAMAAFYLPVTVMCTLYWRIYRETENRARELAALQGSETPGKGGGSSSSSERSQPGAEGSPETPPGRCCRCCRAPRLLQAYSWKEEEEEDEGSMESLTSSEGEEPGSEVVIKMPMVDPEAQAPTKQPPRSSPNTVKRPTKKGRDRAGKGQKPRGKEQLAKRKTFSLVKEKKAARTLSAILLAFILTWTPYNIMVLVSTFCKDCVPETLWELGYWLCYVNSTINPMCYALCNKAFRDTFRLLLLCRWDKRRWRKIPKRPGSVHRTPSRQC
Chain of D(2) dopamine receptor (Homo sapiens) (P14416 whole entry, looked up): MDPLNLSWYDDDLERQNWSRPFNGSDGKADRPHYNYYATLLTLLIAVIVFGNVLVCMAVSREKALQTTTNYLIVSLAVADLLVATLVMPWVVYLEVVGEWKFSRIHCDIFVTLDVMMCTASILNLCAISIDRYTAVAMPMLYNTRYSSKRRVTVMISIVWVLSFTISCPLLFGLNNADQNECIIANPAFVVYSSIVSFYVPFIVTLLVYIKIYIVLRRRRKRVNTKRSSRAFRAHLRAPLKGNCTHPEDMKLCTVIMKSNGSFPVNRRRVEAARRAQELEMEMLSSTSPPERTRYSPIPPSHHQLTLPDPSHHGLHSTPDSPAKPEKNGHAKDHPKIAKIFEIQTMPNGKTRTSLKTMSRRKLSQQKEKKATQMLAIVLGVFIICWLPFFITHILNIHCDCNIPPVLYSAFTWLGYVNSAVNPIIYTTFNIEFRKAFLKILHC
Chain of Gonadotropin-releasing hormone receptor (Homo sapiens) (P30968 whole entry, looked up): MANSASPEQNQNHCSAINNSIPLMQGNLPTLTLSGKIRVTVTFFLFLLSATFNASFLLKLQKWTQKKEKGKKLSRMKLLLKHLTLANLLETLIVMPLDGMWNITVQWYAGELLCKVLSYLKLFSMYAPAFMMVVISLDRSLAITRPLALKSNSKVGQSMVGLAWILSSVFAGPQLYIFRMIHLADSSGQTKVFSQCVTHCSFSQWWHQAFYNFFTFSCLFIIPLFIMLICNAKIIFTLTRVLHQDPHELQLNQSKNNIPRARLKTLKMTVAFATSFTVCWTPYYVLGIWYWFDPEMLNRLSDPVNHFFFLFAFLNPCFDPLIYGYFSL

Consider `CC(=O)NCCCS(=O)(=O)O`, for which the Potency entry in experiment [1], in experiment [2], in experiment [5], in experiment [6], in experiment [7] and in experiment [8] was “inactive” each time. Moreover, the Potency entry in [9], in experiment [10], in [12], in experiment [14], in experiment [15] and in experiment [16] was “inactive” throughout. Further, the Potency is 15 µM (active) in experiment [3], 11.9 µM (active) in [4], 18.9 µM (active) in [11] and 23.8 µM (active) in [13].
As to `CC1(C)[C@H](C(=O)O)N2C(=O)C[C@H]2S1(=O)=O`, the Potency result in experiment [1], in experiment [2], in experiment [3], in experiment [4], in experiment [17] and in [9] was “inactive” each time. For the same compound, the Potency entry in experiment [18], in experiment [19] and in [16] was “inactive” in each case. In addition, the Potency in experiment [15] is 1.33 µM (active).
For the compound `CCN1CCN(C(=O)N[C@@H](C(=O)N[C@@H]2C(=O)N3C(C(=O)O)=C(CSc4nnnn4C)CS[C@H]23)c2ccc(O)cc2)C(=O)C1=O`, the Potency result in experiment [1], in experiment [2], in [3], in [17], in [5] and in experiment [6] was “inactive” in each case. Further, the Potency result in experiment [8], in experiment [9], in [10], in [11], in [12] and in [13] was “inactive” in each case. Besides, the Potency result in experiment [14], in [15], in experiment [18], in experiment [19] and in experiment [16] was “inactive” throughout.
Take `Nc1nc2ccc(OC(F)(F)F)cc2s1`: the Potency result in experiment [1], in experiment [2], in experiment [3], in experiment [4], in experiment [5] and in [7] was “inactive” in each case. Besides, the Potency result in experiment [8], in [14], in experiment [15], in experiment [18] and in experiment [16] was “inactive” throughout.
On to `CC1CCN(CCCC(=O)c2ccc(F)cc2)CC1`, for which the Potency entry in experiment [1], in experiment [2], in experiment [3], in experiment [4], in experiment [6] and in [7] was “inactive” throughout. In addition, the Potency entry in experiment [8], in experiment [11], in [12], in [13], in experiment [14] and in experiment [18] was “inactive” each time. The Potency result in [20] and in [19] was “inactive” each time.
Take `C[C@@H]1C[C@H]2[C@@H]3CCC4=CC(=O)C=C[C@]4(C)[C@@]3(Cl)[C@@H](O)C[C@]2(C)[C@@]1(OC(=O)c1ccco1)C(=O)CCl`: the Potency entry in experiment [1], in [2], in experiment [3], in [17], in experiment [5] and in experiment [6] was “inactive” each time. In addition, the Potency entry in [7], in [8], in [9], in experiment [10], in experiment [11] and in experiment [12] was “inactive” throughout. Besides, the Potency result in experiment [13], in experiment [15], in [19] and in experiment [16] was “inactive” in each case.
For `C=COCCOCCOC=C`, the Potency result in experiment [1], in experiment [2], in experiment [3], in experiment [17], in [5] and in experiment [6] was “inactive” each time. Further, the Potency entry in experiment [7], in experiment [8], in [9], in [10], in experiment [11] and in [12] was “inactive” in each case. Besides, the Potency result in experiment [13], in experiment [14], in experiment [15], in experiment [18], in experiment [20] and in [19] was “inactive” each time. For the same compound, the Potency entry in experiment [16] was “inactive”.
Consider `CC(C)C(=O)OCCc1ccccc1`, for which the Potency result in [1], in [2], in experiment [3], in [4], in experiment [6] and in experiment [7] was “inactive” throughout. The Potency result in experiment [8], in experiment [10], in experiment [11], in experiment [12], in experiment [13] and in experiment [14] was “inactive” throughout. Besides, the Potency entry in [18], in experiment [20], in experiment [19] and in [16] was “inactive” in each case.
